Measured values: PubChem BioAssay (NCATS)
Records with an inconclusive call do not appear. Entries that show only a call come without a potency. Activity calls are given as the source filed them. The call rests on the fitted dose curve; in most records, active means well fitted cell-killing curve with a large enough effect; inconclusive means small, poorly fitted or top-dose-only effect; inactive means flat fitted curve, though single readings scatter.
Potency means the concentration at half of the fitted maximal effect.

Experiment: Cell Viability - LYMP2-020 (AID 986); further: nearly all actives have a fitted effect of over 55% in size
Settings: series mostly up to 92.2 µM
Text: NIH Chemical Genomics Center [NCGC]
NIH Molecular Libraries Screening Centers Network [MLSCN]
National Institutes of Environmental Health Sciences [NIEHS]
National Toxicology Program [NTP]
We have developed a 1536-well cell-based assay for quantitative high throughput screening (qHTS) against a number of cell lines to determine in vitro cytotoxicity of small molecules. This particular assay uses a human lymphoblastoid cell line (LYMP2-020) purchased from Coriell Institute for Medical Research.
NCGC Assay Protocol Summary:
The CellTiter-Glo luminescent cell viability assay (Promega) is a homogeneous method to measure the number of viable cells in culture. The end point readout of this assay is based on quantitation of intracellular ATP, an indicator of metabolic activity, using the luciferase reaction. Luciferase catalyzes the oxidation of beetle Luciferin to oxyluciferin and light in the presence of ATP. The luminescent signal is proportional to amount of ATP present.
Using the CellTiter-Glo luminescent cell viability assay, the amount of cellular ATP was measured in the lymphoblastoid cell line with complete culture medium following compound treatment for 24 hours. The assay was performed in opaque white Kalypsys 1536-well plates. In the screen, tetraoctylammonium bromide was used as positive control. Library compounds were measured for their ability to cause acute toxicity in the cell line, as reflected by a decrease in intracellular ATP levels, in a concentration-dependent manner. […] AC50 values were determined from concentration-response data modeled with the standard Hill equation.
qHTS protocol for CellTiter Glo lymphoblastoid cellular assay
[Step] [Parameter] [Value] [Description]
1. Reagent; 5 uL; 2500 lymphoblastoid cells/well
2. Time; 5 hr; 37 C incubation
4. Controls; 23 nL; Tetraoctylammonium bromide 6.4pM to 92 uM
5. Time; 24 hr; 37 C incubation
6. Reagent; 5 uL; CellTiter Glo reagent
7. Time; 30 min; Room Temperature
8. Detection; Luminescence; Viewlux plate reader
Keywords: cell viability, cytotoxicity, lymphoblastoid cell line, luminescence, NTPHTS, NTPHTS_NCGC, NIEHS, DSSTox, MLSMR, MLSCN, NIH Roadmap, qHTS, NCGC
With Nc1ccc(O)c([N+](=O)[O-])c1 the Potency was “inactive”.
In the case of CN1CCC[C@H]1c1cccnc1, the Potency is reported as “inactive”.
With NCCO the Potency was “inactive”.
For O=C1CN(/N=C/c2ccc([N+](=O)[O-])o2)C(=O)N1, the Potency was “inactive”.
With S=c1[nH]c2ccccc2s1 the Potency was “inactive”.
In the case of Nc1ccc([N+](=O)[O-])cc1O, the Potency is reported as “inactive”.
In the case of CN(C)c1ccc(N=NS(=O)(=O)O)cc1, the Potency is reported as “inactive”.
In the case of O=C(O)c1cc(O)c(O)c(O)c1, the Potency is reported as “inactive”.
With COc1cc(CNC(=O)CCCC/C=C/C(C)C)ccc1O the Potency was “inactive”.
With O=c1cc(-c2ccccc2)oc2ccccc12 the Potency was “inactive”.
In the case of Nc1nc2ccc([N+](=O)[O-])cc2s1, the Potency is reported as “inactive”.
In the case of CN(C)CCC(c1ccc(Cl)cc1)c1ccccn1 (stereo not drawn), the Potency is reported as “inactive”.
In the case of CC(C)NCC(O)COc1cccc2ccccc12 (stereo not drawn), the Potency is reported as “inactive”.
For O=C(O)/C=C\C(=O)O, the Potency was “inactive”.
For C#C[C@]1(O)CC[C@H]2[C@@H]3CCc4cc(O)ccc4[C@H]3CC[C@@]21C, the Potency was “inactive”.
In the case of CN(C)c1ccc(C(=C2C=CC(=[N+](C)C)C=C2)c2ccccc2)cc1, the Potency is reported as 0.316 µM (active).
With Nc1ccc(O)c(C(=O)O)c1 the Potency was “inactive”.
For CCCOC(=O)c1ccc(O)cc1, the Potency was “inactive”.
In the case of COc1cc(/C=C/C(=O)CC(=O)/C=C/c2ccc(O)c(OC)c2)ccc1O, the Potency is reported as 31.6 µM (active).
With CC1(C)S[C@@H]2[C@H](NC(=O)[C@H](N)c3ccccc3)C(=O)N2[C@H]1C(=O)O the Potency was “inactive”.
With N=C1N=C(N)c2cc3ccccc3cc21 the Potency was 39.8 µM (active).
For c1ccc2sc(SSc3nc4ccccc4s3)nc2c1, the Potency was “inactive”.
For CCCCCCCCCCCCCCCCCC(=O)O, the Potency was “inactive”.
